# About 83,000 compounds went through this panel and 20% of them were active in at least one assay; those are over-represented in the sample as a whole.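 Results are percent growth after 48 hours of single-concentration exposure. 100 means growth as in untreated cells, lower positive values show inhibition; negative values down to -100 show cell death.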 Calls of active or inactive are those of the source.
# Tested on: M14 melanoma
# Test: NCI-60 one-dose screen, 48 h (100 = growth as untreated, 0 = no growth, -100 = all killed)
# Conditions: 10 µM unless noted
# Method: Growth inhibition of the M14 human tumor cell line is measured as a screen for anti-cancer activity. Cells are grown in 96 well plates and exposed to the test compound for 48 hours. Compounds are tested at a single concentration, which is 10^-5 M for most compounds. The reported endpoint is percent growth (GI% or GIPRCNT), where numbers from 0 - 100% represent growth inhibition, and numbers from -100% - 0 represent cell death. For example, a value of 40 represents 60% growth inhibition. A value of 0 means no net growth occurred over the course of the experiment. A value of -40 indicates 40% of cells at the beginning of the experiment died by the end of the experiment. A value of -100 means all cells are dead at the end of the experiment.
# NCI-60 Human Tumor Cell Lines Screen was performed using the standard one-dose NCI protocol, which is described in more detail at https://dtp.cancer.gov/discovery_development/nci-60/default.htm.
# Compounds with GIPRCNT values below 10 were considered active. Activity score was based on GIPRCNT using the following formula: […]
# Score is 0 for GIPRCNT values of 100 or above, 50 for GIPRCNT values of 0, and 100 for GIPRCNT values of -100.
row,Compound,growth
1,COc1cc2c(c(OC)c1OC)C(=O)CC(c1cccc(NC(=O)c3cc(NC(=O)[C@H](C)N)ccc3Cl)c1)O2 (stereo not given in full),44.3% (inactive)
2,COc1c(F)ccc(C(=O)Nc2ccc3nc(NC(=O)C4CCCN(S(=O)(=O)c5ccc(C(F)(F)F)cc5)C4)sc3c2)c1F (stereo not given),79.3% (inactive)
3,COc1cc(OC)cc(C(=O)Nc2cccc(-c3cn(-c4ccc(S(N)(=O)=O)cc4)nn3)c2)c1,91.3% (inactive)
4,c1ccc(-c2csc(Nc3cccc(Nc4nc(-c5ccccc5)cs4)c3)n2)cc1,47.8% (inactive)
5,CC1=C(C(=O)OC(C)C)C(c2cccc(O)c2)NC(=S)N1 (stereo not given),109% (inactive)
6,COc1ccc(-c2nc3ccc(C(=O)NN4C(=O)c5ccc([N+](=O)[O-])cc5C4=O)cc3[nH]2)cc1,93.7% (inactive)
7,COc1cc2oc(-c3cccc(C(=O)Nc4ccc(Cl)cc4)c3)cc(=O)c2c(OCC(=O)N[C@@H](Cc2ccccc2)C(=O)O)c1OC,109% (inactive)
8,Cn1cc(-c2nnc(N)nc2-c2c[nH]c3ccc(F)cc23)c2cccnc21,21.6% (inactive)
9,CC1=C(C(=O)c2ccccc2)C(c2cccc(Cl)c2Cl)n2c(nc3ccccc32)N1 (stereo not given),81.8% (inactive)
10,COc1ccc(C(=O)/C=C/c2cccnc2)cc1S(N)(=O)=O,66.2% (inactive)
11,Cc1cc2nc3c4ccccc4n(CCCN(C)C)c3nc2cc1C,-74.4% (active)
12,Cc1ccc(-n2c(-c3cc4ccccc4nc3Cl)noc2=O)cc1,72.7% (inactive)
13,O=C(NNc1nc2cc(F)ccc2n2c(C(=O)N3CCN(C4CC4)CC3)ccc12)c1ncccn1,-33% (active)
14,O=C1/C(=C/C2=Cc3ccccc3OC2)SC(=S)N1c1ccccc1F,93.3% (inactive)
15,Brc1ccc(-c2n(Cc3ccc4ccccc4c3)c(-c3ccccc3)c(-c3ccccc3)[n+]2Cc2ccc3ccccc3c2)cc1,-90.8% (active)
16,O=C(N/N=C/c1ccc(-c2ccc(O)cc2)o1)c1[nH]c2ccc(Br)cc2c1-c1ccccc1,18.1% (inactive)
17,CN(C)c1ccnc(NCCCSC(c2ccccc2)(c2ccccc2)c2ccccc2)c1,-70.8% (active)
18,CC(C)CSc1nc(NCCc2c[nH]c3ccccc23)c(C#N)c(-c2ccc(Cl)cc2)n1,67.6% (inactive)
19,CCCCSc1nc(Nc2ccc(S(N)(=O)=O)cc2)c(C#N)c(-c2ccc(Cl)cc2)n1,10.6% (inactive)
20,CC(=O)OCC1OC(OC2C(COC(C)=O)OC(n3cc(COc4ccc5ccc(=O)oc5c4)nn3)C(OC(C)=O)C2OC(C)=O)C(OC(C)=O)C(OC(C)=O)C1OC(C)=O (stereo not given),107% (inactive)

row,Compound,growth
1,Cc1ccccc1[C@H]1C(C(=O)c2ccc(Cl)cc2)C2(N[C@@H]1c1ccccc1)C(=O)Nc1ccccc12 (stereo not given in full),-77.9% (active)
2,CCOC(=O)C1=C(N)N(c2ccccc2)C2=C(C(=O)CC(C)(C)C2)C1c1ccc([N+](=O)[O-])cc1 (stereo not given),99.5% (inactive)
3,COc1ccc(C(=O)/C=C/c2cccc(Cl)c2Cl)cc1S(N)(=O)=O,-76.9% (active)
4,CC(C)c1ccc2c(N)c(C(=O)Nc3ccc(C(F)(F)F)cn3)sc2n1,50.5% (inactive)
5,CC(C)c1sc(NC(=O)c2cc(NC(=O)c3cc(NC(=O)c4cscn4)cn3C)cn2C)nc1C(=O)NCCCN(C)C,45% (inactive)
6,COc1ccc(-c2nc(SCC(C)C)nc(NCCc3c[nH]c4ccccc34)c2C#N)cc1,81.2% (inactive)
7,O=C(c1ccc(OCCN2CCOCC2)cc1)C1[C@H](c2ccc(Cl)cc2)[C@@H](c2ccccc2)NC12C(=O)Nc1ccc(Br)cc12 (stereo not given in full),23.8% (inactive)
8,Cc1cc2nc3c([nH]c2cc1C)c1ccc(=O)cc1n3CCN(C)C,43.8% (inactive)
9,CC(C)CSc1nc(NCCc2c[nH]c3ccccc23)c(C#N)c(-c2ccccc2)n1,74.5% (inactive)
10,CCCCSc1nc(NCCc2c[nH]c3ccccc23)c(C#N)c(-c2ccc(OC)cc2)n1,70.1% (inactive)
11,C#CCOc1cc(N(CC)CC)ccc1C(C(=O)NC(C)(C)C)N(C(=O)C1CCc2cc(F)ccc2O1)c1ccccc1Br (stereo not given),55.5% (inactive)
12,Cn1cc(-c2cc(N)n3nc(-c4cn(C)c5ccccc45)cc3n2)c2cc(Cl)ccc21,-78.3% (active)
13,O=C(O)Cn1c(O)c(/C=C2/C=c3cc4c(cc3=NC2=O)OCCO4)sc1=S,111% (inactive)
14,Cn1cc(-c2nc(N)nnc2-c2c[nH]c3ccc(F)cc23)c2cccnc21,26.3% (inactive)
15,CCOC(=O)C1=C(N)N(c2ccccc2)C2=C(C(=O)CC(C)(C)C2)C1c1ccccc1Cl (stereo not given),50.8% (inactive)
16,C#CCOc1cc(N(CC)CC)ccc1C(C(=O)NC(C)(C)C)N(C(=O)C1CCc2cc(F)ccc2O1)c1ccc(F)c(Cl)c1 (stereo not given),63.3% (inactive)
17,CC(=O)c1cc(C(=O)c2ccccc2)n2c1ccc1ccccc12,101% (inactive)
18,Cc1ccc(-c2nc(C#N)c(S(=O)(=O)N3CCN(S(=O)(=O)c4ccc(Cl)cc4)CC3)o2)cc1,91.5% (inactive)
19,COc1cc2oc(-c3cccc(C(=O)Nc4ccc(Cl)cc4)c3)cc(=O)c2c(OCCNC(=O)[C@@H](N)CCC(=O)O)c1OC,16.7% (inactive)
20,Cc1cc2c(cc1Cl)C(=O)/C(=C/c1ccc(F)cc1)O2,96.8% (inactive)
